# Source: PubChem (National Center for Advancing Translational Sciences (NCATS))
# ELG1 repair inh – ELG1-dependent DNA repair inhibition; HEK293T ELG1-luciferase reporter, luminescence, 16 h; DNA damage induced by 5-fluorouridine; 330,000 compounds, 2.3% hits; Potency, µM (series often up to 46.1 µM), for inactives: at the top dose activity change, negative = inhibition, most hits filed as inhibitors; note: nearly all actives have a fitted effect of over 55% in size
#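 Quantitative HTS, concentration-response format. 2,000 cells/well co-treated with 5-fluorouridine and compound, 16 hr in 5% CO2 at 37 °C; ONE-Glo luminescence read after 30 min.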
# TDP1 cell CPT – growth inhibition of DT40 Tdp1-/-;hTDP1 cells with camptothecin (screen for TDP1 inhibitors); AID 686979; Potency, µM (titrated, usually from 46.2 µM), for inactives: at the top dose activity change, negative = growth inhibition, actives largely listed as inhibitors; chicken DT40 Tdp1-/-;hTDP1 cells + 20 nM CPT, ATP luminescence, 48 h; 420,000 compounds, 12% hits; note: nearly all actives have a fitted effect of over 55% in size
#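 Cell growth measured by CellTiter-Glo luminescence after a minimum 48 h, 37 C compound exposure with 20 nM CPT in Tdp1-knockout DT40 cells stably expressing hTDP1, seeded 400/well; qHTS titration format.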
# RORgamma inh – blocks mouse ROR gamma transcriptional activity; Drosophila S2 Gal4-RORgamma UAS-luciferase reporter, 20 h; Potency, µM (titrated, usually from 53.6 µM), for the others: at the highest dose activity change, negative = inhibition, most hits filed as inhibitors; 310,000 compounds, 5.4% hits; AID 2551; note: nearly all actives have a fitted effect of over 60% in size
#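 Compounds are pin-transferred onto Drosophila Schneider cells expressing a copper-inducible Gal4–ROR gamma transactivation domain fusion. After 1 hr, copper sulfate is added to 700 uM final; luciferase is read 20 hr later.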
# ALOX12 inh – blocks human arachidonate 12S-lipoxygenase; AID 1671190; 580,000 compounds, 1.1% hits; Potency, µM (doses to about 108 µM), without a hit: at the top dose activity change, negative = inhibition, hits mostly inhibitors; purified 12hLO, xylenol orange hydroperoxide absorbance; P18054
# Target sequence (P18054 whole entry, looked up): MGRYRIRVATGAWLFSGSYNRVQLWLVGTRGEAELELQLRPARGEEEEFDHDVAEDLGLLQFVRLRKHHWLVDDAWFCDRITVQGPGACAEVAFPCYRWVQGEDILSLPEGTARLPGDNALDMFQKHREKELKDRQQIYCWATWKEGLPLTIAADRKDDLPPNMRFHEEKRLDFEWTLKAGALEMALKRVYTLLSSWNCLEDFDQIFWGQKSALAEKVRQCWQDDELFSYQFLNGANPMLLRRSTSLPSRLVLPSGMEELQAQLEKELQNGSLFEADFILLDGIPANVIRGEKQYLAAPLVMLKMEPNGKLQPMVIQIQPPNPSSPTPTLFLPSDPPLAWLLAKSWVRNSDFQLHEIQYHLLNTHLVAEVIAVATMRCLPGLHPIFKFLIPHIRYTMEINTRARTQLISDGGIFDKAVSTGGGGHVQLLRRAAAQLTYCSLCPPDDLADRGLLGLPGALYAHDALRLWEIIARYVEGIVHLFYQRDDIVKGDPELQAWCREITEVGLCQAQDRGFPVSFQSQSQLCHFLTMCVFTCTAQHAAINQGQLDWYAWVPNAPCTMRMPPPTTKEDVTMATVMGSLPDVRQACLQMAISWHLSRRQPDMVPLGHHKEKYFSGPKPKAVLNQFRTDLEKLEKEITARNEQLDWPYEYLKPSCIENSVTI
#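 Purified human 12hLO (150 nM final) in 25 mM Hepes, 0.01% Triton X-100, pH 7.0 was preincubated 15 min at room temperature with compound. Then 40 uM arachidonic acid was added, 30 min. Hydroperoxide was read by Fe-XO absorbance ratio 573/405 nm.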
# Gal4-VP16 FLuc – counter-screen for ROR gamma inhibitors: Gal4-VP16 reporter. Drosophila S2 Gal4-VP16 UAS-luciferase, luminescence, 20 h. Potency, µM (highest dose often 53.6 µM), inactives show top-dose activity, negative = inhibition, hits mostly inhibitors. 310,000 compounds, 3.5% hits. AID 2546;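 note: Gal4-VP16 expression switched on by copper sulfate through the metallothionein promoter; nearly all actives have a fitted effect of over 50% in size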
# TDP1 cell noCPT – qHTS for Inhibitors of human tyrosyl-DNA phosphodiesterase 1 (TDP1): qHTS in cells in absence of CPT; DT40 Tdp1-/- hTDP1 cells, no CPT, ATP luminescence, 48 h; Potency, µM (top dose mostly 46.2 µM), for the others: at the highest dose activity change, negative = growth inhibition, hits mostly inhibitors; 420,000 compounds, 15% hits; AID 686978, 2013; note: nearly all actives have a fitted effect of over 55% in size
#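 Growth of hTDP1-complemented DT40 Tdp1-knockout cells is measured by ATP luminescence after at least 48 hr compound exposure at 37 °C, with DMSO substituting for the 20 nM CPT used in the parallel screen.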
# * = called active by the depositor; ? = inconclusive; nt = no result given; [ ] = dose if it differs, or a comment. An excerpt weighted towards active compounds, which were near 15% of everything screened. Calls come from the whole dose curve; as a rule, active = well fitted curve in the direction sought with a large enough effect; inconclusive = small, poorly fitted or top-dose-only effect, or another doubt; inactive = no such curve, though single readings can be large; an effect the other way counts as inactive or inconclusive. % is set by controls: 0 for no effect and ±100 for the full control effect; potency is the fitted concentration of half-maximal effect.
SMILES,ELG1 repair inh,TDP1 cell CPT,RORgamma inh,ALOX12 inh,Gal4-VP16 FLuc,TDP1 cell noCPT
CC(C)(O)CCc1cccc(C(=O)N2CCC(Nc3ncccn3)CC2)c1,nt,nt,nt,10%,nt,nt
O=C(O)c1ccc(COc2ccc(Cl)cc2)cc1,nt,nt,nt,-26%,nt,nt
Cc1ccc(-n2c(Cc3ccccc3)nnc2SCc2nc(-c3cccs3)no2)cc1C,nt,?,nt,-16%,nt,23µM*
CC1(C)[C@H]2CC[C@@H](CN[S+](=O)([O-])c3ccccc3)[C@@H]1C2,nt,nt,nt,-29%[176 µM],nt,nt
Clc1cccc(-c2nc(-c3ccccn3)no2)c1,?,-21%,5µM*,1%,8.9µM*,?
CCOc1cc(C(=O)Nc2ccccc2F)cc(Br)c1OCC,?,21µM*,-1%,-11%,0%,?
CCc1noc(C)c1C(=O)N1CCC(c2[nH]ncc2-c2ccccc2C)CC1,nt,nt,nt,15%,nt,nt
CC(=O)Nc1ccc(C(=O)NC2CCN(c3cc(-c4ccccc4)[nH]n3)C2)cc1 (stereo not drawn),nt,nt,nt,7%,nt,nt
COc1ccc(C(=O)Nn2c(SCC(=O)NC3CCCCC3)nc3ccccc3c2=O)cc1,?,2%,?,0%,13µM*,-15%
COc1ccc(C2C(C(=O)Nc3cc(OC)c(OC)c(OC)c3)c3ccccc3C(=O)N2C)cc1 (stereo not drawn),-24%,1.5µM*,29%,-9%,2%,1.8µM*
CCOC(=O)c1cccc(NC(=O)CCc2nc(-c3ccccc3F)no2)c1,-8%,23µM*,-17%,2%,-1%,?
COCCNc1nnc(SCC(=O)c2c[nH]c3ccccc23)s1,-1%,-24%,?,-16%,35µM*,?
O=C(OCn1ncc(Br)c(Br)c1=O)c1ccc(F)cc1,?,1µM*,?,nt,0.63µM*,1µM*
COc1ccc(NC(=O)C2(C)Cc3c(-c4ccc(NC(C)=O)cc4)ccnc3O2)cc1 (stereo not drawn),nt,?,nt,16%,nt,?
Cc1ccc(C)c(OCCCN2CCNCC2)c1,23%,-8%,-19%,?,19%,1%
Cc1nc(C)c(C(=O)N2CCC(Cc3nc(C4CC4)n[nH]3)CC2)s1,nt,nt,nt,32%,nt,nt
COCc1cc(N2CCC(c3cccc(OC)c3OC)C2)ncn1 (stereo not drawn),nt,nt,nt,-7%,nt,nt
Cc1ccc(-n2c(-c3ccncc3)n[nH]c2=S)cc1,2%,0%,11µM*,-9%,-7%,0%
CCCc1ncncc1C(=O)N1C[C@@H](C)[C@](O)(C2CC2)C1,nt,nt,nt,39%,nt,nt
Cc1ccccc1C(=O)N1CCN(C(c2ccccc2)c2ccccc2)CC1,?,?,1%,?,6%,23µM*
CCOc1ccccc1CN1CCc2nc(Nc3ccccc3)ncc2C1,nt,?,nt,3%,nt,?
Cc1nc(CN2Cc3nc(-c4cccc(C(F)(F)F)c4)ccc3OCC2=O)cs1,nt,nt,nt,-22%[176 µM],nt,nt
COc1ccc2c(c1)[C@@H](NC(=O)OCc1ccccc1)[C@H](C)[C@@H](c1ccccc1)N2C(=O)NC(C)C,nt,nt,nt,11%,nt,nt
CC(C)c1cccc(-c2csc(C(C)(O)c3ccccc3)n2)c1 (stereo not drawn),nt,?,nt,-12%,nt,23µM*
CCCc1noc(-c2cccn3c(CNC(=O)c4ccc(C(C)(C)C)cc4)nnc23)n1,nt,nt,nt,59%,nt,nt
SMILES,ELG1 repair inh,TDP1 cell CPT,RORgamma inh,ALOX12 inh,Gal4-VP16 FLuc,TDP1 cell noCPT
COc1ccc(S(=O)(=O)Nc2cccc3c2O[C@H](CN(C)S(=O)(=O)c2ccc(Cl)cc2)[C@H](C)CN([C@H](C)CO)C3=O)cc1,-10%,?,nt,-3%,nt,18µM*
COc1ccc(-c2cc(C(=O)N3CCOCC3)c3ccccc3n2)cc1OC,-22%,-11%,nt,?,nt,-26%
COc1cc(/C=C2/C(=O)ON=C2C)cc(Cl)c1O,15%,18µM*,13µM*,?,?,?
COc1ccc(C(=O)CC2(O)C(=O)N(Cc3ccccc3)c3ccc(Br)cc32)cc1 (stereo not drawn),nt,?,nt,-8%,nt,?
CC(C)(C)C(=O)NC(=S)Nc1ccc(F)cc1,?,3%,10µM*,?,?,-10%
COc1ccc(NC(=O)CSc2nc(O)cc(=O)n2-c2ccc(OC)cc2)cc1,5%,6%,-10%,13µM*,3%,-9%
COC[C@H]1C[C@@H](NCc2ccc(C)o2)[C@H](O)[C@@H]1O,nt,nt,nt,57%[176 µM],nt,nt
Cc1cccc(NS(=O)(=O)c2ccc(NC(=O)CN(c3cc([N+](=O)[O-])ccc3C)S(C)(=O)=O)cc2)c1,-12%,16µM*,41%,?,?,?
CCCCC(=O)NC(c1ccccc1)c1ccc2cccnc2c1O (stereo not drawn),?,0.58µM*,1.3µM*,-6%,2.5µM*,0.73µM*
CC(C)Oc1cccc(-c2noc(-c3ccc(S(=O)(=O)NC4CC4)o3)n2)c1,nt,nt,nt,9%,nt,nt
COc1ccc(-c2noc(-c3cccn3CC(=O)N3CCOc4ccc(C)cc43)n2)cc1F,nt,nt,nt,-4%,nt,nt
O=C(Oc1cccc2cccnc12)c1ccc2c(c1)OCCO2,10µM*,0.65µM*,1.6µM*,-13%,2µM*,1µM*
CN(C)C1=NC[C@H](Cc2ccccc2)N1CCCC1CCCC1,-5%,16µM*,nt,-29%,nt,21µM*
COCCn1c(SCC(=O)Nc2cccc(OC)c2)nc2c(oc3ccccc32)c1=O,?,5.8µM*,-20%,-16%,-17%,7.3µM*
CC(C)(CO)Nc1nc(N2CCCC2)nc(N2CCCC2)n1,-7%,?,32%,2%,2%,21µM*
CC(C)[C@H](NC(=O)c1ccccc1)C(=O)OCC(=O)/C=C1/N(C)c2ccccc2C1(C)C,-27%,10µM*,-1%,-3%,?,8.2µM*
CC1=NN(c2nc3ccccc3[nH]2)C(=O)C1Cc1ccccc1 (stereo not drawn),?,1µM*,-29%,nt,-13%,1.3µM*
Cc1cc(C)cc(C(=O)N(NC(=O)Nc2ccc(Cl)cc2)C(C)(C)C)c1,7%,15µM*,?,30%,?,?
S=C1NC2=C(CCCC2)C2(CCCCC2)N1,2%,-23%,2µM*,-18%,1.8µM*,?
